Among the data in PubChem BioAssay (NCATS) are Potency values, retold here.

Assay [1] is described as follows: Quantitative High-Throughput drug screen in 47 multiple myeloma cell lines against the NCATS MIPE library collection: EJM_DSMZ cell viability assay (AID 1918926; also: nearly all actives have a fitted effect of over 30% in size). An outline of the steps:
(§1)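 Luminescent ATP measurement with CellTiter-Glo gives viability, scaled between DMSO-only wells (100%) and media-only wells (0%). Cells, 500 per well, faced library compounds for 48 hours at 37C.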

Assay [2] in a line: Quantitative High-Throughput drug screen in 47 multiple myeloma cell lines against the NCATS MIPE library collection: AMO1_DSMZ cell viability assay (AID 1918927; also: nearly all actives have a fitted effect of over 30% in size). Put shortly: as §1
Assay [3] can be described thus: Quantitative High-Throughput drug screen in 47 multiple myeloma cell lines against the NCATS MIPE library collection: ARD_JJKsccE7 cell viability assay (AID 1918929). Put shortly:
as §1

Assay [4] can be described thus: Quantitative High-Throughput drug screen in 47 multiple myeloma cell lines against the NCATS MIPE library collection: KMM1_JCRB cell viability assay (AID 1918960). Also: nearly all actives have a fitted effect of over 30% in size. Put shortly: (§2)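 500 cells/well; MIPE 4.0 library pinned in; 48 h, 37 °C, 5% CO2; CellTiter-Glo ATP luminescence. Controls: DMSO = 100% viability, medium only = 0%.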
Assay [5] is described as follows: Quantitative High-Throughput drug screen in 47 multiple myeloma cell lines against the NCATS MIPE library collection: KHM11_PLB cell viability assay (AID 1918962). Also: nearly all actives have a fitted effect of over 35% in size. An outline of the steps:
(§3)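 We plated 500 myeloma cells per well, pinned in MIPE 4.0 compounds, and incubated for 48 hours at 37C. ATP was then quantified with CellTiter-Glo, with DMSO and media-only wells defining 100% and 0%.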

Assay [6] in a line: Quantitative High-Throughput drug screen in 47 multiple myeloma cell lines against the NCATS MIPE library collection: ARP1_JJKsccF8 cell viability assay (AID 1918928; also: nearly all actives have a fitted effect of over 40% in size). An outline of the steps: as §2
Assay [7] in a line: Quantitative High-Throughput drug screen in 47 multiple myeloma cell lines against the NCATS MIPE library collection: Karpas620_DSMZ cell viability assay (AID 1918959). Also: nearly all actives have a fitted effect of over 30% in size. Put shortly:
as §3

Assay [8] in a line: Quantitative High-Throughput drug screen in 47 multiple myeloma cell lines against the NCATS MIPE library collection: JIM3_ECACC cell viability assay (AID 1918963; also: nearly all actives have a fitted effect of over 35% in size). Put shortly:
as §3

The nature of assay [9]: Quantitative High-Throughput drug screen in 47 multiple myeloma cell lines against the NCATS MIPE library collection: Karpas417_ECACC cell viability assay (AID 1918961). The note with it: Karpas417 myeloma viability, CellTiter-Glo ATP luminescence, 48 h; viability (% of DMSO): at 45.8 µM (top of the series). Put shortly:
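Viability readout: CellTiter-Glo luminescence following 5 min room-temperature incubation with reagent. Prior exposure: 48 h, 37C, humidified 5% CO2, 500 cells per well.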

Assay [10] can be described thus: Quantitative High-Throughput drug screen in 47 multiple myeloma cell lines against the NCATS MIPE library collection: JIM1_ECACC cell viability assay (AID 1918964). An outline of the steps:
as §1

Records with an inconclusive call do not appear. Calls of active or inactive are those of the source. Calls follow the shape of the dose curve; as a rule, active = well fitted curve in the direction sought with a large enough effect; inconclusive = small, poorly fitted or top-dose-only effect, or another doubt; inactive = no such curve, though single readings can be large; an effect the other way counts as inactive or inconclusive.
Potency is read from the fitted curve at half-maximal effect.

`O=c1cc(-c2ccccc2)oc2cc(O)cc(O)c12`: the Potency entry in assay [1] and in assay [5] was “inactive” each time. The results for the Potency in assay [2], in assay [3] and in assay [4] were 16.6 µM (active), 26.4 µM (active) and 20.9 µM (active), respectively.
On to `CC(C)(C)NC(=O)Nc1cccc(Nc2ncc(F)c(NC(C)(C)CO)n2)c1`, for which the Potency entry in [1] and in [7] was “inactive” each time. The Potency in [2] was 14.8 µM (active); in assay [6], 10.5 µM (active); in assay [8], 13.2 µM (active).
`COc1cc2ncnc(-n3nc(-c4ccccn4)nc3N)c2cc1OC`: the Potency in assay [1] is 14.8 µM (active); in [3] it was 0.743 µM (active); in [7], 0.418 µM (active); in assay [4], 1.05 µM (active); in assay [9], 0.132 µM (active); in assay [5] it was 5.9 µM (active). Also, in assay [8], the Potency is 8.33 µM (active). Also, in [2], the Potency entry is “inactive”.
With `CN1C[C@H]2c3ccccc3Oc3ccc(Cl)cc3[C@@H]2C1`, the Potency entry in assay [1] and in assay [6] was “inactive” throughout.
In the case of `NC(=O)[C@@H](CCC(F)(F)F)N(Cc1ccc(-c2ncon2)cc1F)S(=O)(=O)c1ccc(Cl)cc1`, the Potency in assay [1] is 20.9 µM (active). The Potency entry in assay [2], in [3], in assay [7] and in [5] was “inactive” each time.
In the case of `CC(C)n1cnc2c(NCCCCCCNC(=O)OC(C)(C)C)nc(NCCO)nc21`, the Potency is 20.9 µM (active) in assay [1]; 4.69 µM (active) in assay [2]; 5.9 µM (active) in assay [3]; 7.43 µM (active) in assay [4]; 18.7 µM (active) in assay [8]. Also, the Potency entry in assay [10] is “inactive”.
Turning to `OC[C@H]1O[C@@H](Oc2cc(O)cc(C=Cc3ccc(O)cc3)c2)[C@H](O)[C@@H](O)[C@H]1O`, the Potency in assay [1] is 4.69 µM (active). The Potency entry in [2] and in [7] was “inactive” each time.
Regarding `CCOC1OC(=O)C[C@H]1NC(=O)[C@@H]1CCCN1C(=O)[C@@H](NC(=O)c1ccc(N)c(Cl)c1)C(C)(C)C` (stereo not given in full), the Potency result in [1] and in assay [9] was “inactive” each time. Also, the Potency in assay [2] was 18.7 µM (active); in [3] it was 20.9 µM (active); in assay [7], 4.69 µM (active); in assay [4] it was 29.6 µM (active).
For `C[N+]1(C)[C@@H]2CC(OC(=O)[C@H](CO)c3ccccc3)C[C@H]1[C@H]1O[C@@H]12` (stereo not given in full), the Potency result in assay [1], in assay [2], in assay [7], in assay [4] and in assay [10] was “inactive” throughout.
With `CN(C)Cc1ccc(-c2nc3cccc4c3n2CCNC4=O)cc1`, the Potency in assay [1] is 20.9 µM (active); in assay [2], 18.7 µM (active); in [3] it was 29.6 µM (active); in [7] it was 23.5 µM (active); in assay [4], 18.7 µM (active); in [9], 14.8 µM (active). Moreover, the Potency in [5] was 11.8 µM (active); in assay [8], 20.9 µM (active); in assay [10] it was 11.8 µM (active).
For the molecule `COc1cc2c(cc1OC)CN(CCc1ccc(NC(=O)c3cc(OC)c(OC)cc3NC(=O)c3cnc4ccccc4c3)cc1)CC2`, the Potency result in assay [1], in assay [2], in assay [3], in assay [7] and in [4] was “inactive” in each case. The Potency in assay [5] was 20.9 µM (active); in assay [8], 23.5 µM (active).
For the molecule `CON=C(C(=O)N[C@@H]1C(=O)N2C(C(=O)OCOC(=O)C(C)(C)C)=C(C=Cc3scnc3C)CS[C@H]12)c1csc(N)n1`, the Potency result in assay [1], in assay [2], in assay [6] and in [8] was “inactive” each time. Moreover, the figures for the Potency in assay [7], in [9] and in assay [5] were 16.6 µM (active), 20.9 µM (active) and 18.7 µM (active), respectively.
As for `CC(C)(C)C(=O)Oc1ccc2c(c1)nc(NC(=O)c1cccc([N+](=O)[O-])c1)n2CCCO`, in [1], the Potency was 13.2 µM (active). The Potency entry in assay [2], in assay [3], in assay [7], in [4], in [9] and in [8] was “inactive” throughout. The Potency entry in [10] is “inactive”.
As for `N[C@H](CSC(c1ccccc1)(c1ccccc1)c1ccccc1)C(=O)O`, the Potency in assay [1] was 18.7 µM (active); in assay [2] it was 23.5 µM (active); in [6] it was 13.2 µM (active); in [8], 10.5 µM (active); in assay [10], 14.8 µM (active).
As to `CNC(=O)c1ccccc1Sc1ccc2c(C=Cc3ccccn3)n[nH]c2c1`, the Potency was 23.5 µM (active) in [1], 2.64 µM (active) in [2], 0.264 µM (active) in assay [7] and 3.32 µM (active) in assay [4].
With `O=C(O)c1ccc(-c2c[nH]c3ncc(-c4ccccc4)cc23)cc1C1CCCC1`, the Potency entry in assay [1], in assay [6], in assay [7] and in [4] was “inactive” in each case. In assay [3], the Potency was 0.935 µM (active).
With `Cc1ccn(-c2ccc(-c3ncco3)cc2)c(=O)c1-c1ccc2nc(N)ncc2c1`, the Potency result in assay [1] and in assay [6] was “inactive” each time. Further, the Potency is 14.8 µM (active) in [2], 13.2 µM (active) in assay [4], 5.26 µM (active) in assay [9] and 10.5 µM (active) in [8].
`CC(=O)N(C)C1(c2ccccc2)CCN(CCC[C@]2(c3ccc(Cl)c(Cl)c3)CCCN(C(=O)c3ccccc3)C2)CC1`: the Potency in assay [1] was 20.9 µM (active); in [2], 10.5 µM (active); in assay [3], 20.9 µM (active); in assay [7], 16.6 µM (active); in [4] it was 14.8 µM (active); in assay [5], 16.6 µM (active). In addition, in [8], the Potency is 20.9 µM (active).
With `NC(=O)c1cnc(-c2ccc(C3(N)CCC3)cc2)c(-c2ccccc2)c1`, the figures for the Potency in [1] and in assay [6] were 1.66 µM (active) and 8.33 µM (active), respectively.
As to `O=C(CCc1ccc(O)cc1)c1c(O)cc(O)cc1O[C@@H]1O[C@H](CO)[C@H](O)[C@H](O)[C@H]1O`, the Potency entry in [1], in assay [6], in assay [3], in assay [7], in assay [4] and in [8] was “inactive” throughout.
Turning to `CCC(=O)NC[C@H](Cc1ccc(OCCc2nc(-c3ccccc3)oc2C)cc1)NC(C)=CC(=O)c1ccc(C(F)(F)F)cc1`, the Potency in assay [1] was 26.4 µM (active); in assay [6], 23.5 µM (active); in [3], 1.48 µM (active). Besides, the Potency entry in [7] and in assay [8] was “inactive” each time.
`CO[C@H]1C(=O)[C@]2(C)[C@@H](OC)C[C@H]3OC[C@@]3(OC(C)=O)[C@H]2[C@H](OC(=O)c2ccccc2)[C@]2(O)C[C@H](OC(=O)[C@H](O)[C@@H](NC(=O)OC(C)(C)C)c3ccccc3)C(C)=C1C2(C)C`: the Potency entry in [1], in [6] and in assay [4] was “inactive” in each case.
In the case of `COc1ccc(Cc2ccc(NC(N)=O)cc2)cc1-c1cccc(Cl)c1`, the Potency result in assay [1], in assay [6] and in [8] was “inactive” throughout.
As for `Cc1c(O)cccc1C(=O)N[C@@H](CSc1ccccc1)[C@H](O)CN1C[C@H]2CCCC[C@@H]2C[C@@H]1C(=O)NC(C)(C)C`, the Potency in [1] was 23.5 µM (active); in assay [6], 23.5 µM (active); in [3] it was 16.6 µM (active); in [7], 14.8 µM (active); in assay [4], 18.7 µM (active); in [9], 14.8 µM (active). The Potency in assay [5] was 18.7 µM (active); in assay [8] it was 20.9 µM (active); in [10], 9.35 µM (active).
Consider `CC(C)(C(=O)NCC(F)(F)C(F)(F)F)C(=O)N[C@@H]1C(=O)Nc2ccccc2-c2ccccc21`, for which the Potency entry in assay [1] and in assay [6] was “inactive” in each case. Moreover, the Potency in assay [7] is 2.35 µM (active); in [4], 18.7 µM (active).
